In PubChem BioAssay (NCI) one finds growth data, which are given here for 39 compounds.

Molecules are shown by their SMILES. Several values for one entry are separate records, joined by “and”; a condition that tells them apart may be missing. Equal entries are not always repeated. Compounds without any hit were thinned out: in the full panel of roughly 83,000, 20% have a hit.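 A percent growth of 40 corresponds to 60% growth inhibition; 0 means no net growth; -100 means all cells died. Active threshold: below 10.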 Where a structure was tested more than once in an assay, its records may differ in their call. Activity calls are given as the source filed them.

In the experiment the test system is M14 melanoma. Put plainly: NCI-60 one-dose screen, 48 h (100 = growth as untreated, 0 = no growth, -100 = all killed). The following applies: 10 µM. How it is done: Growth inhibition of the M14 human tumor cell line is measured as a screen for anti-cancer activity. Cells are grown in 96 well plates and exposed to the test compound for 48 hours. Compounds are tested at a single concentration, which is 10^-5 M for most compounds. The reported endpoint is percent growth (GI% or GIPRCNT), where numbers from 0 - 100% represent growth inhibition, and numbers from -100% - 0 represent cell death. For example, a value of 40 represents 60% growth inhibition. A value of 0 means no net growth occurred over the course of the experiment. A value of -40 indicates 40% of cells at the beginning of the experiment died by the end of the experiment. A value of -100 means all cells are dead at the end of the experiment.
NCI-60 Human Tumor Cell Lines Screen was performed using the standard one-dose NCI protocol, which is described in more detail at https://dtp.cancer.gov/discovery_development/nci-60/default.htm.
Compounds with GIPRCNT values below 10 were considered active. Activity score was based on GIPRCNT using the following formula: […]
Score is 0 for GIPRCNT values of 100 or above, 50 for GIPRCNT values of 0, and 100 for GIPRCNT values of -100.
On to `COc1cc(C)c(-c2ccc(OC)c(=O)cc2C)c(OC)c1OC`, for which the growth was 4.63% (active) and 101% (inactive). Take `CC1=C2C(=C[C@@](C)(COS(C)(=O)=O)[C@@H]2O)C(=O)[C@](C)(O)C12CC2`: the growth is -8.82% (active). For `CC1=C[C@H]2O[C@@H]3C[C@@H](O)[C@](C)([C@@]2(C)CC1)[C@@]31CO1`, the growth is 6.68% (active).

On to `COc1cc(OC)c(S(=O)(=O)N(CCCl)CCCl)cc1C(=O)/C=C/c1ccc(Cl)cc1`, for which the growth was 68.4% (inactive).

As for `CCCCCCCCCC(=O)N[C@@](C)(CC)C(=O)N1CCC[C@H]1C(=O)N[C@@H](CC(C)C)C(=O)N[C@@](C)(CC)C(=O)N[C@@H](CCC(N)=O)C(=O)N[C@H](CCC(N)=O)C(=O)NC(C)(C)C(=O)NC(C)(C)C(=O)N[C@@H](CCC(N)=O)C(=O)N[C@H](CC(C)C)C(=O)N[C@H](CO)CC(C)C`, the growth is -80.7% (active) and -65.5% (active). To `N#Cc1c(-n2c(Br)c(Br)c3cc(Br)ccc32)[nH]c2c(Br)cc(Br)cc12` belongs -32.4% (active); to `CC1=C2C(=O)[C@](C)(CO)C=C2C(=O)[C@](C)(O)C12CC2`, 22.3% (inactive). Take `CC1=C2C(=C[C@@](C)(C=O)[C@@H]2O)C(=O)[C@](C)(O)C12CC2`: the growth is 2% (active). To `O=C(CCCc1ccc(N(CCCl)CCCl)cc1)OCc1ccccc1` belongs 95.1% (inactive); to `C[C@@H]1CCC/C=C/[C@H]2C[C@@H](O)C[C@@H]2[C@@H](O)/C=C/C(=O)O1`, 6.74% (active); to `COC1[C@@H]2C[C@H]3C(C)(C)O[C@@](C/C=C(/C)C(=O)O)(C2=O)[C@]32Oc3c(CC=C(C)C)c4c(c(O)c3C(=O)[C@H]12)C=CC(C)(C)O4` (some centres undefined), -53.9% (active). For `C/C=C/CC(C)C(O)[C@H](NC(=O)[C@@H]1CCCN1C(=O)C(C)(C)NC(=O)CCCCCCCCC)C(=O)N[C@@](C)(CC)C(=O)N[C@@H](CCC(N)=O)C(=O)N[C@H](CCC(N)=O)C(=O)NC(C)(C)C(=O)N[C@@](C)(CC)C(=O)N[C@@H](CCC(N)=O)C(=O)N[C@H](CC(C)C)C(=O)N[C@H](CO)CC(C)C` (some centres undefined) the value was 100% (inactive) and -67.5% (active); for `CC1=C2C(=C[C@@](C)(COC(=O)c3ccc(S(=O)(=O)F)cc3)[C@@H]2O)C(=O)[C@](C)(O)C12CC2`, -85% (active). To `CC(=O)O[C@@H]1C[C@H]2O[C@@H]3C=C(C)CC[C@]3(C)[C@]1(C)[C@]21CO1` belongs -45.9% (active); to `CC1=C(CN(O)C(N)=O)C2=C(C)C3(CC3)[C@@](C)(O)C(=O)C2=C1`, -63% (active). On to `C/C=C/CC(C)C(O)[C@H](NC(=O)[C@@H]1CCCN1C(=O)C(C)(C)NC(=O)CCCCCCCCC)C(=O)N[C@@](C)(CC)C(=O)N[C@@H](CCC(N)=O)C(=O)N[C@H](CCC(N)=O)C(=O)NC(C)(C)C(=O)NC(C)(C)C(=O)N[C@@H](CCC(N)=O)C(=O)N[C@H](CC(C)C)C(=O)N[C@H](CO)CC(C)C` (some centres undefined), for which the growth is -43.6% (active) and 20.4% (inactive).

With `COc1cccc2c1cc([N+](=O)[O-])c1c(C(=O)O)cc3c(c12)OCO3`, the growth was 103% (inactive). For the compound `CC1=C2C(=C[C@@](C)(COC(=O)c3ccc(S(=O)(=O)F)cc3)[C@@H]2OC(=O)c2ccc(S(=O)(=O)F)cc2)C(=O)[C@](C)(O)C12CC2`, the growth is -46.3% (active). For `CC1=C[C@H]2O[C@@H]3C[C@H]4OC(=O)/C=C\C=C\[C@H]([C@@H](C)O)OCC[C@@H](C)[C@H](O)C(=O)OC[C@@]2(CC1)[C@]4(C)[C@]31CO1` the value was -76% (active). `CC1=C(CCC=NNC(N)=O)C2=C(C)C3(CC3)[C@@](C)(O)C(=O)C2=C1`: the growth is -84.4% (active). In the case of `COC(=O)[C@H]1[C@@H](O)[C@@]2(O)c3c(OC)cc(OC)cc3O[C@@]2(c2ccc(OC)cc2)[C@@H]1c1ccccc1`, the growth is -1.79% (active). Regarding `COc1cc2c(O[C@@H]3OC[C@H](O)[C@H](O)[C@H]3O)c3c(c(-c4ccc5c(c4)OCO5)c2cc1OC)C(=O)OC3`, the growth was 31.3% (inactive). For `NC1CCc2cc(O)c(O)cc2C1` (centres undefined) the value was 83.5% (inactive); for `C=C1[C@@H](C)C2[C@H](Cc3ccccc3)NC(=O)[C@]23[C@H](OC(C)=O)/C=C/[C@@](C)(O)C(=O)[C@@H](C)C/C=C/[C@H]3[C@@H]1O` (some centres undefined), 51.3% (inactive). For `CC(C)=CCc1c2c(c(O)c3c1O[C@]14C(=C[C@@H]5C[C@H]1C(C)(C)O[C@@]4(C/C=C(/C)C(=O)O)C5=O)C3=O)C=CC(C)(C)O2` the value was -50.1% (active); for `N#Cc1nc(-c2ccccc2)oc1N1CCC(S(=O)(=O)F)CC1`, 106% (inactive). To `C[C@@H]1C[C@H]2C(=O)O[C@@H](C)C(NC(=O)[C@H](Cc3cc(F)cc(F)c3)NC(=O)Nc3ccc(OS(=O)(=O)F)cc3)C(=O)N3CCC[C@H]3C(=O)N3CCO[C@H](C)[C@H]3C(=O)N[C@@H](CO)C(=O)N2C1` (some centres undefined) belongs 23.6% (inactive); to `CCC(C)[C@H]1C(=O)O[C@H](C(C)C)C(=O)N(C)[C@@H](C(C)C)C(=O)O[C@H](C(C)C)C(=O)N(C)[C@@H](C(C)C)C(=O)O[C@H](C(C)C)C(=O)N1C` (some centres undefined), 21.2% (inactive); to `CC(=O)O[C@@H]1[C@@H]2O[C@H]2[C@@](C)(O)C(=O)[C@@H](C)C/C=C/[C@H]2[C@@H]3O[C@]3(C)[C@@H](C)C3[C@H](Cc4ccccc4)NC(=O)[C@@]312` (some centres undefined), 65.2% (inactive). Take `CN(CCF)/N=N/c1nc[nH]c1C(N)=O`: the growth was 23.3% (inactive). In the case of `C/C=C/CC(C)C(O)[C@H](NC(=O)[C@@H]1CCCN1C(=O)C(C)(C)NC(=O)CCCCCCC)C(=O)N[C@@](C)(CC)C(=O)N[C@@H](CCC(N)=O)C(=O)N[C@H](CCC(N)=O)C(=O)NC(C)(C)C(=O)NC(C)(C)C(=O)N[C@@H](CCC(N)=O)C(=O)N[C@H](CC(C)C)C(=O)N[C@H](CO)CC(C)C` (some centres undefined), the growth was 103% (inactive) and 25.1% (inactive). For `Cc1ccc(CNc2nc3ccc(OC/C(=C/F)CN)cc3o2)cn1` the value was 99.8% (inactive); for `CN1C(=O)[C@]23SSC1(C)C(=O)N2[C@H]1Nc2ccccc2C1([C@@]12c4ccccc4N[C@@H]1N1C(=O)C4(C)SS[C@]1(C(=O)N4C)[C@H]2O)[C@@H]3O` (some centres undefined), -90% (active); for `CC1=C[C@H]2O[C@@H]3C[C@H]4OC(=O)/C=C\C=C\[C@H]([C@@H](C)O)OCC/C(C)=C/C(=O)OC[C@@]2(CC1)[C@]4(C)[C@]31CO1`, -73.7% (active). In the case of `C/C=C\C(=O)O[C@@H]1CC2O[C@@H]3C=C(C)C(=O)C[C@]3(C)[C@]1(C)[C@]21CO1`, the growth was -78.6% (active). For `C/C=C/CC(C)C(O)[C@H](NC(=O)[C@@H]1CCCN1C(=O)C(C)(C)NC(=O)CCCCCCCCC)C(=O)NC(C)(C)C(=O)N[C@@H](CCC(N)=O)C(=O)N[C@H](CCC(N)=O)C(=O)NC(C)(C)C(=O)NC(C)(C)C(=O)N[C@@H](CCC(N)=O)C(=O)N[C@H](CC(C)C)C(=O)N[C@H](CO)CC(C)C` (some centres undefined) the value was -31.6% (active) and -53.6% (active). To `CC1=C(CN(O)C(N)=O)C2=C(C)C3(CC3)[C@](C)(O)C(=O)C2=C1` belongs -55.4% (active). To `COc1cc2c(O[C@@H]3OC[C@H](OC(C)=O)[C@H](OC(C)=O)[C@H]3O)c3c(c(-c4ccc5c(c4)OCO5)c2cc1OC)C(=O)OC3` belongs -17.9% (active).

As for `CC(C)(O)/C=C/C(=O)[C@](C)(O)[C@H]1[C@H](O)C[C@@]2(C)[C@H]3CC=C4[C@@H](C[C@H](O)C(=O)C4(C)C)[C@]3(C)C(=O)C[C@]12C`, the growth is 17.1% (inactive).
